Bioassay records as filed in PubChem BioAssay.
A selection: hits, their analogues and other compounds. The true share with any hit is near 3.8%.
HBB splice mod – alters splicing of the hemoglobin beta chain; HBB splicing reporter cell assay, activation; EGFP reporter with mutant IVS2-654 intron; response scale: normalised to 500 nM splice-correcting PNA; Potency, µM (top dose mostly 46.1 µM), most hits filed as activators; AID 925; 0.06% of 65,000 active
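Compounds were applied for 2 days to HeLa EGFP-654 cells, 500/well in Optimem with 2% FCS. The reporter's EGFP is disrupted by mis-splicing of beta-globin intron IVS2-654. Readout: summed well GFP fluorescence from 488 nm laser scanning; reference was 500 nM antisense […] 654 PNA.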
TSHR ag – agonists of human thyroid stimulating hormone receptor; HEK293-CNG-TSHR cells (CNG channel as cAMP sensor), membrane potential dye, cAMP; Potency, µM (top dose mostly 57.1 µM), actives largely listed as activators; 0.48% of 73,000 active; AID 926; active = well fitted activation curve with a large enough effect in the main read-out, with a control signal flat, not every such curve was filed as active; inconclusive = small, poorly fitted or top-dose-only effect, or a change in a side signal; inactive = no such curve, though single readings can be large or run the other way; reference of the percent scale not stated here;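 also: the control signal comes from parental cells without the receptor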
Target sequence (P16473 whole entry, looked up): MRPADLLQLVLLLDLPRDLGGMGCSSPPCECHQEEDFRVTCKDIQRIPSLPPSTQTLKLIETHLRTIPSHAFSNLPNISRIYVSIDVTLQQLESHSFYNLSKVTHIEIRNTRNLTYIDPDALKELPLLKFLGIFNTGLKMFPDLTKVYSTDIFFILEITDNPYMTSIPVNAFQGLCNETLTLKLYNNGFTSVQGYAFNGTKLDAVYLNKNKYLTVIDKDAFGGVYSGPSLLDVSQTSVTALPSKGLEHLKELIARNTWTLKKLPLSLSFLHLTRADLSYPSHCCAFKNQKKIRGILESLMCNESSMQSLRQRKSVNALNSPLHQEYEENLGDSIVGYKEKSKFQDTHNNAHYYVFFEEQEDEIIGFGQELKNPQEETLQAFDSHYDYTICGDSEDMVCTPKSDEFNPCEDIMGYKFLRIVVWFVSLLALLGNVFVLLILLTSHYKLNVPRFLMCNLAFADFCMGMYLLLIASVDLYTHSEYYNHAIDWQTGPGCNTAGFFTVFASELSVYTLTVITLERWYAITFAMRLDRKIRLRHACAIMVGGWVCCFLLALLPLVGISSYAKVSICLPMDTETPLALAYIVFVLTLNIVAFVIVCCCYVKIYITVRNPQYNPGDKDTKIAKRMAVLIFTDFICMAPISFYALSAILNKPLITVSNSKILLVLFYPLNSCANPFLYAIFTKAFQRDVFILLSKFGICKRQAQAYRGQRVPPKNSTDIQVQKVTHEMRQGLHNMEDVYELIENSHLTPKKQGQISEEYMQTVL
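HEK 293 cells stably expressing TSHR and a modified CNG channel, with CNG-only parental cells as counterscreen, were preloaded 60 min at room temperature with membrane potential dye containing 100 uM RO 20-1724. Compound exposure was 30 min, and depolarization was read as fluorescence at 590 nm.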
Epigenetic mod – epigenetic modulators derepressing GFP locus in mouse cells; 0.09% of 68,000 active; mouse C127i GFP locus derepression, cytometry, 30 h; Potency, µM (top dose mostly 46.1 µM)
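Read-out is the number of GFP-positive cells, scored as fluorescent objects 20 to 120 um wide, reflecting derepression of a silenced CMV-GFP reporter in murine C127i cells after 30 h compound exposure at 37 C.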
UbGFP stabilizer – proteasome inhibitors stabilizing ubiquitin-GFP reporter; Ubiquitin-GFP reporter cells, proteasome inhibition, GFP fluorescence; response scale: untreated = 0%, 10 µM MG-132 = 100%; Potency, µM (top dose mostly 45.9 µM), hits mostly activators; 67,000 tested, under 10 active; AID 526; active = well fitted activation curve with a large enough effect, not every such curve was filed as active; inconclusive = small, poorly fitted or top-dose-only effect, or another doubt; inactive = no such curve, though single readings can be large or run the other way
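U2OS Ub(G76V)-GFP reporter; O/N plating, 0.5% FBS; cpd 46 uM–2.9 nM, 4 h, 37 °C; GFP+ cell count, 488/515 nm; norm. to basal vs 10 uM MG-132; CRC fit.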
ERK AVP block – vasopressin-driven ERK pathway inhibition | HEK293-V1b, vasopressin-stimulated pERK AlphaScreen | Potency, µM (titrated, usually from 57.5 µM), actives largely listed as inhibitors | 0.99% of 72,000 active; also: nearly all actives have a fitted effect of over 55% in size
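V1b-HEK293 cells; cpd 30 min 37C; 25 nM vasopressin 5 min; lyse 10 min; AlphaScreen beads 5 hr RT. Normalized to DMSO basal and 25 nM vasopressin; AC50 by Hill fit.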
HEK293 cAMP cs – parental HEK293 cAMP activation (counter-screen); parental HEK293 CNG cAMP sensor, membrane potential fluorescence; Potency, µM (doses to about 57.1 µM), hits mostly activators; 2.5% of 73,000 active; also: nearly all actives have a fitted effect of over 55% in size
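Parental HEK 293 cells stably expressing a cAMP-gated CNG channel were loaded with membrane potential dye containing 100 uM RO 20-1724 for 60 min. Compound added for 30 min; depolarization read as fluorescence intensity at 590 nm.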
Each line names hits and unclear results; the compound was inactive in the other large screens; ! = not confirmed by another sample. Unless noted, calls follow the shape of the dose curve; as a rule, active = well fitted curve in the direction sought with a large enough effect; inconclusive = small, poorly fitted or top-dose-only effect, or another doubt; inactive = no such curve, though single readings can be large; an effect the other way counts as inactive or inconclusive.

Cc1ccc(S(=O)(=O)N2CCCCC2C(=O)NCc2ccco2)cc1 (stereo not given)	TSHR ag 15.8µM
COc1cccc(C2C=C(c3ccc(Br)s3)Nc3ncnn32)c1OC (stereo not given)	TSHR ag 20µM
O=S(=O)(c1cccc2cccnc12)N(CCO)CCO	none
c1ccc(CCN2CCN(c3ncnc4c3cnn4-c3ccccc3)CC2)cc1	ERK AVP block 16µM
CNc1ccc(O)cc1	none (no result: Epigenetic mod, UbGFP stabilizer)
O=C(CSc1nnc(-c2cc3ccccc3cc2O)n1Cc1ccco1)c1ccc(F)cc1	none (no result: HBB splice mod, TSHR ag)
CCn1c(C(=O)NCCCc2ccccc2)cc2sccc21	TSHR ag inconclusive (no result: HBB splice mod, Epigenetic mod, UbGFP stabilizer, ERK AVP block)
O=C(Cc1ccccc1)N1CCCC(c2nc(-c3cccs3)no2)C1 (stereo not given)	TSHR ag inconclusive, ERK AVP block inconclusive, HEK293 cAMP cs inconclusive
O=C(CSc1nnc(C2CCCCC2)n1Cc1ccccc1)NCc1ccco1	TSHR ag inconclusive, HEK293 cAMP cs 13µM
COC(=O)c1cc(OC)c(OC)cc1NC(=O)C1CCC(=O)N1S(=O)(=O)c1ccc(C)cc1 (stereo not given)	ERK AVP block 25.1µM
Cc1ccc(C(=O)CSC2=C(C#N)C(c3ccco3)C3=C(CC(C)(C)CC3=O)N2)cc1 (stereo not given)	none
COc1ccc(CC(=O)N2CC3(C)CC2CC(C)(C)C3)cc1OC (stereo not given)	ERK AVP block 31.6µM (no result: TSHR ag)
COc1ccc(C2=CC(c3c(C)nn(-c4ccccc4)c3Cl)n3nnnc3N2)cc1OC (stereo not given)	TSHR ag inconclusive, ERK AVP block inconclusive
COc1ccc(Cl)cc1NC(=O)NC(C)c1ccncc1 (stereo not given)	none
Nc1cccc(OCc2nc(N)nc(N)c2-c2ccc(Cl)cc2)c1	none
NCCC(=O)O	none (no result: HBB splice mod)
Cc1cc(-c2ccc(N=Nc3ccc4c(S(=O)(=O)O)cc(S(=O)(=O)O)c(N)c4c3O)c(C)c2)ccc1N=Nc1ccc2c(S(=O)(=O)O)cc(S(=O)(=O)O)c(N)c2c1O	ERK AVP block 25µM (no result: HBB splice mod)
COc1ccc(C(=O)c2coc3ccc(O)c(CN(C)C)c23)cc1	TSHR ag inconclusive, HEK293 cAMP cs 31.6µM (no result: Epigenetic mod, ERK AVP block)
CCCn1c(-c2ccc(F)cc2)nc2c(NCCN(C(C)C)C(C)C)nc(C)nc21	TSHR ag inconclusive, HEK293 cAMP cs 12.6µM (no result: Epigenetic mod)
CCCCCCn1c(C(C)O)nc2ccccc21 (stereo not given)	none (no result: HBB splice mod, TSHR ag, UbGFP stabilizer, ERK AVP block, HEK293 cAMP cs)
Nc1cccc(-c2nc3ccccc3[nH]2)c1	none
COc1cccc(Cn2c(-c3nonc3N)nc3ccccc32)c1	TSHR ag inconclusive, HEK293 cAMP cs 25.1µM
O=C(CN(Cc1ccc2c(c1)OCO2)C(=O)CSc1nc2ccccc2o1)NC1CCCCC1	TSHR ag inconclusive, HEK293 cAMP cs 16µM
O=C(c1csnn1)N1CCC2(CCCN(c3ncccn3)C2)CC1	TSHR ag inconclusive, HEK293 cAMP cs inconclusive
CC1(C)CC(=O)C2=C(C1)NC(SCC(=O)Nc1ccccc1)=C(C#N)C2c1ccco1 (stereo not given)	TSHR ag inconclusive, HEK293 cAMP cs 15.8µM
COC(=O)[C@@]1(Cc2ccc(OC)cc2)[C@H]2c3cc(C(=O)N4CCCC4)n(CCN4CCOCC4)c3C[C@H]2CN1C(=O)c1ccccc1	TSHR ag inconclusive, HEK293 cAMP cs 20µM (no result: Epigenetic mod, UbGFP stabilizer)
O=C1CC2CS(=O)(=O)CC2N1c1ccc(Oc2ccccc2)cc1 (stereo not given)	none
Cc1cccc(CNc2ncnc3ccc(-c4cccnc4)cc23)c1	TSHR ag inconclusive, ERK AVP block 2µM, HEK293 cAMP cs inconclusive
Cc1ccc(OCc2nnc(SCc3nc4ccccc4[nH]3)n2Cc2ccco2)cc1	TSHR ag inconclusive, ERK AVP block 32µM, HEK293 cAMP cs 32µM (no result: UbGFP stabilizer)
COC(=O)c1ccc(CSc2nc(-c3ccccc3)cs2)o1	TSHR ag inconclusive, HEK293 cAMP cs 40µM
O=C(Nc1ccccc1)N1CCC2(CC1)CCN(C(=O)c1csnn1)CC2	TSHR ag 4µM
Cc1c(C(=O)OCC2CCCO2)[nH]c2c1C(=O)CC(c1ccc(N(C)C)cc1)C2 (stereo not given)	ERK AVP block 25µM
COc1ccc2oc(C(=O)OCC(=O)c3ccc4c(c3)OCCO4)c(C)c2c1	TSHR ag inconclusive, HEK293 cAMP cs 20µM
NC(N)=NCCSSCCN=C(N)N	none (no result: TSHR ag, ERK AVP block)
Cn1c(SCC(=O)NCc2ccco2)nc2ccccc2c1=O	none (no result: HBB splice mod)
CC[C@H](NC(C)C)[C@H](O)c1ccc(O)c(O)c1	TSHR ag inconclusive, ERK AVP block inconclusive, HEK293 cAMP cs 0.251µM
C[C@@H]1C=C[C@](Cc2ccccc2)(C(=O)NCCN2CCOCC2)N1C(=O)c1ccccc1	TSHR ag inconclusive, HEK293 cAMP cs 15.8µM (no result: Epigenetic mod, UbGFP stabilizer)
CCOC(=O)c1c(NC(=O)CN2CCCCC2)sc2c1CCN(C(=O)OCC)C2	TSHR ag inconclusive, HEK293 cAMP cs 7.9µM (no result: HBB splice mod, Epigenetic mod, UbGFP stabilizer, ERK AVP block)
CC(C)(CO)[C@H](O)C(=O)NCCC(=O)O	none
COc1ccc2c(c1)c(=O)oc1cc(OCC(=O)N3CCCC(C)C3)ccc12 (stereo not given)	TSHR ag inconclusive, ERK AVP block 32µM, HEK293 cAMP cs 32µM
COc1ccc2c(=O)ccoc2c1	none (no result: HBB splice mod, TSHR ag, Epigenetic mod, UbGFP stabilizer, HEK293 cAMP cs)
CC(=O)OC[C@@H]1O[C@@H](O/N=C2/C[C@@H](O)[C@@H](O)[C@@H]3[C@@H]4C(=O)N(C(C)(C)C)C(=O)[C@H]4CC[C@@H]23)[C@H](OC(C)=O)[C@H](OC(C)=O)[C@@H]1OC(C)=O	none (no result: Epigenetic mod, UbGFP stabilizer)
CC(=O)OCCNc1cc(N2CCN(C)CC2)c2noc3c2c1C(=O)c1ccccc1-3	ERK AVP block 16µM
CC(C)NC(=O)N1CC2(CCN(C(=O)c3cc(C(F)(F)F)cc(C(F)(F)F)c3)CC2)C1	TSHR ag inconclusive, HEK293 cAMP cs inconclusive
CS(=O)(=O)N1CCC2(CC1)CN(c1ccccn1)C2	none
CCn1cc(C2=NOC(C(=O)Nc3ccc4c(c3)OCO4)C2)c(C)n1 (stereo not given)	TSHR ag inconclusive, HEK293 cAMP cs 1µM (no result: HBB splice mod, Epigenetic mod, UbGFP stabilizer, ERK AVP block)
CC1=C(C(=O)OCc2ccccc2)C(C2CC2)NC(=O)N1CCCCCC(=O)O (stereo not given)	TSHR ag inconclusive, HEK293 cAMP cs 20µM (no result: Epigenetic mod, UbGFP stabilizer)
CCN1C(=S)SC(=O)C1=C1C=C(C)N(Cc2ccco2)C(C)=C1	HBB splice mod 12.6µM
